ssDAF-12 act = S. stercoralis DAF-12 activation, primary screen | HEK293 ssDAF-12/GRIP1 lit1-tk-luc reporter, luminescence; % of 3 µM dafachronic acid response | activation, % at 6.8 µM | actives 1% (n = 370,000) | AID 652126;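 active = activation above the mean over all tested compounds plus 3 SD, cut at about 0.9% in these data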;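 note: 0% = DMSO-only wells and 100% = 3 µM delta7-dafachronic acid wells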
hgDAF-12 ag = agonists of H. glycines DAF-12 nuclear receptor; HEK293 GAL4-hgDAF12 UAS-luciferase reporter, agonist luminescence; normalized to butyrate control; activation, % at 6.8 µM; actives 1.8% (n = 370,000); AID 687014;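 active = activation above a cutoff set at the mean of all screened compounds plus 3 SD, cut at about 10% in these data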;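 note: 0% = DMSO wells and 100% = sodium butyrate wells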
hcDAF-12 act = activates DAF-12 receptor from parasite H. contortus | HEK293 hcDAF-12 lit1-tk-luc reporter, luminescence; 0% DMSO, 100% Δ7-dafachronic acid | activation, % at 6.8 µM | AID 652067 | actives 1.4% (n = 370,000);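 active = activation above the mean of all tested compounds plus 3 SD, cut at about 5.5% in these data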;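 note: 100% = response to 3 µM Δ7-dafachronic acid high control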
NF-kB expr up = raises NF-kB expression in human neuronal cells; actives 1.6% (n = 190,000); NF-kB reporter expression; stronger effect = higher value; fold change at 12.5 µM; AID 1239; in the data active = fold change above about 3.3
APP 5'UTR act = activates APP 5'UTR luciferase reporter; SH-SY5Y APP 5'UTR luciferase reporter, luminescence; zero percent = DMSO vehicle wells; activation, % at 2 µM; actives 1% (n = 190,000); AID 1276;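 active = activation above a set limit, based on mean plus 3 SD of controls, cut at about 140% in these data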
LXRb hcDAF ctr = counter-screen for hcDAF-12 agonists: agonists of human LXR-beta; 3,400 tested, under 10 active; shares compounds with hcDAF-12 act; activation, % at 6.8 µM; HEK293 Gal4-LXR tk-luc reporter, luminescence, 24 h; normalized: DMSO 0%, positive control 100%; AID 743027;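 active = mean percent activation of the reporter above a cutoff set as the average over tested compounds plus their standard deviation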
Target sequence (P55055 whole entry, looked up, the tested form may be a part): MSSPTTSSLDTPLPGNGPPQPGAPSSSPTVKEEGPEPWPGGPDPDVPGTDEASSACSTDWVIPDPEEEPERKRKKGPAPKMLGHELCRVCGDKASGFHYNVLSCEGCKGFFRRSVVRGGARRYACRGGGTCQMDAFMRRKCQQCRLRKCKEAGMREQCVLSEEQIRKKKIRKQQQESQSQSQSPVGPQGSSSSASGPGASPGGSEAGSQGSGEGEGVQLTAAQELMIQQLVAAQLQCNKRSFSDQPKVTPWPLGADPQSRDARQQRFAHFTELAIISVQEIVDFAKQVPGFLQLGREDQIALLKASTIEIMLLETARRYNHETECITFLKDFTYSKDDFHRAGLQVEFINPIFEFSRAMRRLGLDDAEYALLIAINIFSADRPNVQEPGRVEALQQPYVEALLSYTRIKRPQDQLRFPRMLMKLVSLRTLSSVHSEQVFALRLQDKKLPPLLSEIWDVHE
hcDAF12 ag = hcDAF-12 agonism, confirmation assay; actives 61% (n = 3,400); HEK293 hcDAF-12 lit1-tk-luc reporter, luminescence; % of Δ7-dafachronic acid response; AID 743032; shares compounds with hcDAF-12 act; activation, % at 6.8 µM;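 active = mean activation across triplicate tests above the threshold derived from the earlier primary screen, cut at about 5.5% in these data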;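 note: 0% = DMSO only wells and 100% = 3 µM Δ7-dafachronic acid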
Active calls of the source: *; · = no result given. This is a sample that favours compounds with a hit; in the whole collection about 3.4% have one here.

SMILES	ssDAF-12 act	hgDAF-12 ag	hcDAF-12 act	NF-kB expr up	APP 5'UTR act	LXRb hcDAF ctr	hcDAF12 ag
COc1ccc(OC)c(Nc2nc(-c3cccs3)cs2)c1	0.9*	4	7.4*	1.1	1	0	5
Cc1nc2ccccc2nc(C)c1=NO	1.0*	12*	8.6*	1.2	52	0	4
Cc1oc(-c2ccc(-c3ccccc3)cc2)nc1CN(CCO)C(C)C	1.6*	14*	7.2*	·	·	2	17*
CC(=O)N[C@@H](Cc1ccc(O)cc1)CN1C(N)=NC[C@@H]1CC(C)C	0	1	6.8*	·	·	0	0
CN(N=Cc1ccccc1O)c1ccc2ccccc2n1	2.4*	12*	8.6*	·	·	2	12*
Cc1ccccc1CN1CCCCC(NC(=O)c2ccc(F)cc2F)C1=O (centres undefined)	-1	0	-2	·	·	·	·
COc1ccc(NC(=O)c2sc(SC)nc2N)cc1	1.3*	13*	7.3*	3	77	1	9.2*
N#Cc1ccc(OC[C@@H](O)CN2CCC(C(O)(c3ccccc3)c3ccccc3)CC2)cc1	-2	-4	0	·	·	·	·
O=C(CCCOc1ccccc1)N1CCN(c2ccccn2)CC1	0	8	10*	2.9	153*	1	6.4*
Cc1ccccc1N(C)C(=O)C1CCCN1S(=O)(=O)c1cccc2cccnc12 (centres undefined)	-1	-1	-1	·	·	·	·
O=C(Nc1ccc2ccccc2c1)c1ccccc1O	1.0*	9	7.8*	·	·	2	20*
CCN(CC)CCCNC(=O)C1(N[C@@H](Cc2c[nH]c3ccccc23)C(=O)NCC(OC)OC)CCCCC1	-1	3	3	·	·	·	·
CNc1nc(-c2ccc3c(c2)CCN3C(=O)c2ccc(F)cc2)cs1	-2	1	-1	2	47	·	·
N#Cc1ccccc1N1CCN(C(=O)C2CCN(c3ncnc4c3sc3cccc(F)c34)CC2)CC1	-2	-9	-5	·	·	·	·
CCOC(=O)c1c(C)oc2c1c(CN1CCN(CCO)CC1)c(O)c1ccccc12	1.1*	10	7.1*	2.7	120	0	6.8*
Nc1ccccc1N=Nc1ccccc1N	1	10	6.7*	·	·	1	9.2*
Clc1ccc(-c2cnn3c(-c4ccncc4)ccnc23)cc1	0	13*	7.2*	3.6*	221*	2	8.4*
COc1ccc(OCc2cc(C(=O)N3CCN(CC4CC4)CC3)no2)c(Cl)c1	-1	8	1	·	·	·	·
CC(C)(C)OC(=O)N1c2ccccc2[C@]2(N3CCCC3)C[C@H](C(=O)O)N(C(=O)OC(C)(C)C)[C@H]12	-1	5	0	·	·	·	·
Cn1cc(/C=C2/SC(=O)N(c3ccccc3)C2=O)c2ccccc21	0	6	4	1.4	-8	·	·
CCN(Cc1ccncc1)C(=O)CCc1nnc(CCC2CCCCC2)o1	-1	0	-2	1.7	12	·	·
O=C(OCc1cn(Cc2ccccc2Cl)nn1)N1CCOCC1	0	3	-1	·	·	·	·
COc1ccc(/C=[N+](\[O-])C2N(c3ccccc3)C(=S)SC2(C)C)cc1OC (centres undefined)	-1	3	9.3*	·	·	0	0
CN(Cc1ccccc1)C(=O)OCc1cn(Cc2ccc(C(F)(F)F)cc2)nn1	-1	-1	-2	·	·	·	·
N#Cc1cccc(C(=O)N2CCC(Oc3cccnc3)CC2)c1	-1	4	-1	·	·	·	·
SMILES	ssDAF-12 act	hgDAF-12 ag	hcDAF-12 act	NF-kB expr up	APP 5'UTR act	LXRb hcDAF ctr	hcDAF12 ag
CCOc1ccccc1NC1c2ccccc2C(=O)N1c1ccc(C)cn1 (centres undefined)	-1	5	2	1.2	·	·	·
Cc1ccc(CNc2nc3ccccc3n2C)o1	1.1*	12*	7.8*	·	·	1	8.3*
O=C(Cc1nnc(NC(=O)c2ccccc2)s1)N/N=C/c1ccco1	1.3*	2	7.5*	1.1	0	0	0
Cc1ccc2nc(NC(=O)CN3C(=O)NC4(CCCC4)C3=O)sc2c1	-1	4	-1	·	·	·	·
O=C(Cn1cc(/C=C\[N+](=O)[O-])c2ccccc21)Nc1ccccc1	-2	-5	-1	·	·	·	·
O=C(NC(=S)Nc1ccccc1O)c1ccccc1Cl	1.5*	13*	7.7*	1.1	14	0	6.2*
CC1CCCCN1C(=O)CSCC(=O)Nc1nc(-c2cccs2)cs1 (centres undefined)	0	7	6.6*	1.3	18	0	2
N#Cc1ccc(NC(=O)OC2CC3CC2[C@H]2CCCCN2[C@H]3Cc2ccccc2)cc1 (some centres undefined)	0	0	-2	·	·	·	·
COc1ccc(CCNC(=O)c2ccc3c(c2)ncn3C2CCCCC2)cc1	-1	-1	-3	·	·	·	·
Cc1nnc(NC(=O)c2ccc3ccccc3n2)s1	0	5	7.6*	2.1	40	1	9.1*
CC(=O)N(/N=C1/C(=O)Nc2ccccc21)c1ccccc1	1.2*	2	12*	·	·	1	10*
Cc1cc2ncc(C(=O)N=CN(C)C)cn2n1	-1	1	0	1.4	28	·	·
O=C(OC12CCCN(C1)/C(=C/c1cccnc1)C2)c1ccccc1 (centres undefined)	-2	-5	-5	·	·	·	·
NNc1nc2c(-c3ccc(Cl)cc3)nnn2c2ccccc12	0	10	8.1*	1.1	106	1	14*
Cc1cc2ccccc2n1CCNC(=O)c1ccc(Br)o1	0	2	8.0*	1.1	24	0	-1
C=CCN(C)CC#Cc1ccc(F)cc1	-1	-3	0	·	·	·	·
CCOC(=O)[C@@]12CN(C(=O)OC(C)(C)C)CC=C1N(Cc1ccc(OC)cc1)C(=O)[C@H]2CC(=O)NCCCN1CCCC1=O	-2	-1	-2	·	·	·	·
CCCCCCCCN1C(=O)[C@@H](CC(=O)NCc2ccc(C)o2)C[C@@]2(C(=O)OC)C1=C[C@H](C(C)C)O[C@@H]2C1CC1	-1	2	-2	·	·	·	·
CN1/C(=C/C(=O)C2CCC2)Sc2ccccc21	0	12*	8.1*	2	50	0	4
C/C(=N\NC(=O)c1ccccc1OCCOc1ccccc1)c1ccccc1F	0	1	1	·	·	·	·
N#CC1=C(N)Nc2nc3ccccc3n2C1c1ccc(F)cc1 (centres undefined)	1.3*	-2	-2	0.9	-5	·	·
O=C(O)c1ccc(Cn2cnc3c(=O)[nH]cnc32)cc1	1.2*	1	10*	·	·	0	-1
Cc1ccc(S(=O)(=O)N2CCCC(C(=O)Nc3c(C)n(C)n(-c4ccccc4)c3=O)C2)cc1C (centres undefined)	-1	5	-3	·	·	·	·
O=C(Nc1ccccc1)Nc1cccc2nsnc12	2.3*	9	8.9*	4.3*	121	1	12*
